Results taken from paper PMC7862700, “An all-to-all approach to the identification of sequence-specific readers for epigenetic DNA modifications on cytosine”.

These sequences were tested against T1, SPDEF (Homo sapiens, UniProt O95238 1-335) (assay: DAPPL (digital affinity profiling via proximity ligation, sequencing); 10 mM Tris-HCl pH 7.5, 50 mM NaCl, 1 mM DTT, 4% glycerol, room temperature, 30 min; GST-TFs on glutathione beads, 16-mer random dsDNA library, 0.1% formaldehyde crosslink after washing; high values mean tight binding). Settings: protein: recombinant; tags: N-terminal GST; dsDNA, one strand shown.
T1 sequence: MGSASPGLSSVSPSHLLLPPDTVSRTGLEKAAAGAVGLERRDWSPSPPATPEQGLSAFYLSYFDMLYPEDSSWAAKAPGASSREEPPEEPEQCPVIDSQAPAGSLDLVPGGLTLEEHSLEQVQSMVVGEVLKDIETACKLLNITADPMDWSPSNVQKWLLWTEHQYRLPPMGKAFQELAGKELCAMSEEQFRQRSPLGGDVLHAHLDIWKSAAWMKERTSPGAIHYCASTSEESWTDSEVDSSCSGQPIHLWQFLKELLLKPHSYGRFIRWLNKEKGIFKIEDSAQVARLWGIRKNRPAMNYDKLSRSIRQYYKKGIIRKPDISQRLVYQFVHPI
Outline: (§1)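 Human transcription factors fused to GST were expressed in yeast, captured on glutathione beads, given DNA barcodes and pooled with a GST-only negative control. Pools were incubated with 200 nmole of a 16-mer random double-stranded DNA library in Tris/NaCl/DTT/glycerol buffer at room temperature for 30 min. They were then washed, crosslinked with 0.1% formaldehyde, proximity-ligated (BsaI/T4 ligase, 1 h, 37 °C), PCR-amplified and sequenced on an Illumina NextSeq500. Binding signal is each 6-mer's read frequency for a factor divided by its frequency for the GST control.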
In the case of TAAATT, the binding signal is reported as 1.21 fold enrichment (6-mer frequency, TF over GST control).
TCCTTG was tested, and the binding signal was 1.48 fold enrichment (6-mer frequency, TF over GST control).
In the case of CCATAT, the binding signal is reported as 1.33 fold enrichment (6-mer frequency, TF over GST control).
In the case of CTAACT, the binding signal is reported as 1.24 fold enrichment (6-mer frequency, TF over GST control).
With CTGCTT the binding signal was 1.67 fold enrichment (6-mer frequency, TF over GST control).
With AATTAC the binding signal was 1.24 fold enrichment (6-mer frequency, TF over GST control).
TGTGCT was tested, and the binding signal was 1.31 fold enrichment (6-mer frequency, TF over GST control).
For ATACAA, the binding signal was 1.14 fold enrichment (6-mer frequency, TF over GST control).
TTACTA was tested, and the binding signal was 1.21 fold enrichment (6-mer frequency, TF over GST control).
For ACTCGT, the binding signal was 1.14 fold enrichment (6-mer frequency, TF over GST control).
In the case of AAACAA, the binding signal is reported as 1.27 fold enrichment (6-mer frequency, TF over GST control).
For AAAAAG, the binding signal was 1.18 fold enrichment (6-mer frequency, TF over GST control).
With CCCGAT the binding signal was 1.11 fold enrichment (6-mer frequency, TF over GST control).
TATTCA was tested, and the binding signal was 1.28 fold enrichment (6-mer frequency, TF over GST control).
CAATTA was tested, and the binding signal was 1.06 fold enrichment (6-mer frequency, TF over GST control).
CTTTTG was tested, and the binding signal was 1.46 fold enrichment (6-mer frequency, TF over GST control).
For ACGTCC, the binding signal was 2.11 fold enrichment (6-mer frequency, TF over GST control).
With CCCTTC the binding signal was 1.38 fold enrichment (6-mer frequency, TF over GST control).
ATGACA was tested, and the binding signal was 1.31 fold enrichment (6-mer frequency, TF over GST control).
With AATCAA the binding signal was 1.11 fold enrichment (6-mer frequency, TF over GST control).

The sequences below were run against T2, ETV7 (Homo sapiens, UniProt Q9Y603 1-341) in the same assay as above. Settings: protein: recombinant; tags: N-terminal GST; dsDNA, one strand shown.
T2 sequence: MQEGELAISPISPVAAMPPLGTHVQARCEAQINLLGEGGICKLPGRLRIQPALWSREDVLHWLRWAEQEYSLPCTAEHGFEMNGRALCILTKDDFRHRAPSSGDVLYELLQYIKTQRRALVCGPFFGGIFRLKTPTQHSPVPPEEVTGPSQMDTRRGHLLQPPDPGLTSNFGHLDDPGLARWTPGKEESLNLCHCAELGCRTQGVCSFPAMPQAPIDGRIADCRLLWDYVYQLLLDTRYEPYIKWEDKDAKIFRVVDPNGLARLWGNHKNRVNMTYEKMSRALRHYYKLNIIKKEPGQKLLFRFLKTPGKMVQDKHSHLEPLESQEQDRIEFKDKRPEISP
Outline: as §1
With CCTACT the binding signal was 1.35 fold enrichment (6-mer frequency, TF over GST control).
TCCTAG was tested, and the binding signal was 1.25 fold enrichment (6-mer frequency, TF over GST control).
In the case of GCACTT, the binding signal is reported as 1.92 fold enrichment (6-mer frequency, TF over GST control).
For TATCAT, the binding signal was 1.1 fold enrichment (6-mer frequency, TF over GST control).
With ATAGTA the binding signal was 1.3 fold enrichment (6-mer frequency, TF over GST control).
For TCATCC, the binding signal was 1.24 fold enrichment (6-mer frequency, TF over GST control).
CCATAA was tested, and the binding signal was 1.15 fold enrichment (6-mer frequency, TF over GST control).
With TACGCG the binding signal was 1.02 fold enrichment (6-mer frequency, TF over GST control).
TAATCT was tested, and the binding signal was 1.5 fold enrichment (6-mer frequency, TF over GST control).
For GCTTGC, the binding signal was 1.21 fold enrichment (6-mer frequency, TF over GST control).
TTCGTT was tested, and the binding signal was 1.55 fold enrichment (6-mer frequency, TF over GST control).
In the case of TCAACC, the binding signal is reported as 1.07 fold enrichment (6-mer frequency, TF over GST control).
With TGCTAT the binding signal was 1.43 fold enrichment (6-mer frequency, TF over GST control).
With CTACTC the binding signal was 1.13 fold enrichment (6-mer frequency, TF over GST control).
In the case of ATCAAC, the binding signal is reported as 1.02 fold enrichment (6-mer frequency, TF over GST control).
In the case of CTTGCG, the binding signal is reported as 1.3 fold enrichment (6-mer frequency, TF over GST control).
With ATGTTC the binding signal was 1.3 fold enrichment (6-mer frequency, TF over GST control).
In the case of ATGAGC, the binding signal is reported as 1.15 fold enrichment (6-mer frequency, TF over GST control).
AAATCA was tested, and the binding signal was 1.16 fold enrichment (6-mer frequency, TF over GST control).
TGACCC was tested, and the binding signal was 1.4 fold enrichment (6-mer frequency, TF over GST control).
With TAAATT the binding signal was 1.27 fold enrichment (6-mer frequency, TF over GST control).
TCCTTG was tested, and the binding signal was 1.22 fold enrichment (6-mer frequency, TF over GST control).
With CCATAT the binding signal was 1.16 fold enrichment (6-mer frequency, TF over GST control).
With CTAACT the binding signal was 1.29 fold enrichment (6-mer frequency, TF over GST control).
For CTGCTT, the binding signal was 1.57 fold enrichment (6-mer frequency, TF over GST control).
With AATTAC the binding signal was 1.36 fold enrichment (6-mer frequency, TF over GST control).
TGTGCT was tested, and the binding signal was 1.18 fold enrichment (6-mer frequency, TF over GST control).
With ATACAA the binding signal was 1.14 fold enrichment (6-mer frequency, TF over GST control).
TTACTA was tested, and the binding signal was 1.36 fold enrichment (6-mer frequency, TF over GST control).
With ACTCGT the binding signal was 1.26 fold enrichment (6-mer frequency, TF over GST control).
AAACAA was tested, and the binding signal was 1.28 fold enrichment (6-mer frequency, TF over GST control).
In the case of AAAAAG, the binding signal is reported as 1.32 fold enrichment (6-mer frequency, TF over GST control).
In the case of CCCGAT, the binding signal is reported as 1.24 fold enrichment (6-mer frequency, TF over GST control).
With TATTCA the binding signal was 1.23 fold enrichment (6-mer frequency, TF over GST control).
In the case of CAATTA, the binding signal is reported as 1.15 fold enrichment (6-mer frequency, TF over GST control).
CTTTTG was tested, and the binding signal was 1.44 fold enrichment (6-mer frequency, TF over GST control).
In the case of ACGTCC, the binding signal is reported as 1.61 fold enrichment (6-mer frequency, TF over GST control).
With CCCTTC the binding signal was 1.43 fold enrichment (6-mer frequency, TF over GST control).
ATGACA was tested, and the binding signal was 1.44 fold enrichment (6-mer frequency, TF over GST control).
In the case of AATCAA, the binding signal is reported as 1.16 fold enrichment (6-mer frequency, TF over GST control).
